{
  "source": "paper PMC7819943",
  "about": "“Rice protein-binding microarrays: a tool to detect cis-acting elements near promoter regions in rice”",
  "note": "Whole data set: some 35,000 sequences, median “fluorescence intensity (a.u.)” near 10,000, cut for the highest 2% near 52,000. This is one part of a sample in which the highest values are shown more often than they occur.",
  "data": [
    {"target": "T1, OsWOX13 (Oryza sativa, UniProt Q5QMM3 1-267)", "T1 sequence": "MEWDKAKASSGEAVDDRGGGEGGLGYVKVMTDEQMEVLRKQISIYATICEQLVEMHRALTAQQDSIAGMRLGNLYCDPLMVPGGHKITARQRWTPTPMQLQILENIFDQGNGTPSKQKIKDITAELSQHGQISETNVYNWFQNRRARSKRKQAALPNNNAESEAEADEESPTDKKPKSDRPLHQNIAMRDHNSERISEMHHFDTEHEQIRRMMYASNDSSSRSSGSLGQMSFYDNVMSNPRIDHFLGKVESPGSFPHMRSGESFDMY", "test": "protein-binding microarray (RPBM); PBS, 2% BSA, 51.3 ng/ul salmon testes DNA, 50 uM zinc acetate, 200 nM TF, 25 C, 1 h; high values mean tight binding", "settings": "protein: recombinant; tags: N-terminal polyhistidine and DsRed monomer fusion (pET32a); label: CyDye5-dUTP incorporated in the synthesized complementary strand; 3' TTTTT single-stranded linker to array surface; dsDNA, one strand shown", "procedure,_shortened": "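The binding signal for each feature is its fluorescence intensity in arbitrary units. An Axon 4000B scanner was used to read a custom Agilent array that had been made double-stranded with Cy5-dUTP primer extension, blocked with 2% BSA, incubated at 25 °C for 1 h with 200 nM protein in PBS, 2% BSA, salmon testes DNA and 50 µM zinc acetate, and washed. The protein was an N-terminal polyhistidine–DsRed transcription factor fusion from E. coli BL21-CodonPlus, purified on Ni–NTA.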", "values": [
      {"sequence": "GTGCATCACCAATCAAAACAGGAGGTGTTTGGAACTCCGTCGGAGTCACCTAGTGCAG", "binding signal": "3870 fluorescence intensity (a.u.)"},
      {"sequence": "TTTAATTGATTTTGTTTAGAATTTGAGGACATGATCCACGCGGAGTCACCTAGTGCAG", "binding signal": "62900 fluorescence intensity (a.u.)"},
      {"sequence": "TCGAAAATTGGTTTTGTTAATATACTAGGACTGATTTCAGCGGAGTCACCTAGTGCAG", "binding signal": "6190 fluorescence intensity (a.u.)"},
      {"sequence": "TTGATACTCTGATGATTGTAAAGTAAATTGTTTGAAATTTCGGAGTCACCTAGTGCAG", "binding signal": "9650 fluorescence intensity (a.u.)"},
      {"sequence": "GTGATAATGTCCATCAATCTAGCAAATCATTCTCACAACGCGGAGTCACCTAGTGCAG", "binding signal": "26800 fluorescence intensity (a.u.)"},
      {"sequence": "ATATTTTGATTGAATATGACGTATCCTAGTAATTTGGACCCGGAGTCACCTAGTGCAG", "binding signal": "59700 fluorescence intensity (a.u.)"},
      {"sequence": "TTCACAAATTTTGATGCGATGATTAGCTAAGGCATGTTCGCGGAGTCACCTAGTGCAG", "binding signal": "23500 fluorescence intensity (a.u.)"},
      {"sequence": "GAAGTTTAATTATCATAAGATTGTGATGGTTATGTATGGTCGGAGTCACCTAGTGCAG", "binding signal": "31700 fluorescence intensity (a.u.)"},
      {"sequence": "CACTTAATTTGTTAATTAAATATATTTTCCAAACAAATTTCGGAGTCACCTAGTGCAG", "binding signal": "39100 fluorescence intensity (a.u.)"},
      {"sequence": "GAAAATGTTCCATCTGATTATAAATTATTATATTTTGGGACGGAGTCACCTAGTGCAG", "binding signal": "4000 fluorescence intensity (a.u.)"},
      {"sequence": "TAATAATTTGGGGAGCTTAATTGCTATCCAGTGATATATACGGAGTCACCTAGTGCAG", "binding signal": "11100 fluorescence intensity (a.u.)"},
      {"sequence": "ATCAATCACTACTGCATATTACTATAATCTCCTCTATACTCGGAGTCACCTAGTGCAG", "binding signal": "5200 fluorescence intensity (a.u.)"},
      {"sequence": "ATAATTGATTCAACCTCGTTCTTAATTTGATACATCCTTCCGGAGTCACCTAGTGCAG", "binding signal": "32300 fluorescence intensity (a.u.)"},
      {"sequence": "CATCCATCCAACTTAATTTGACAGCAACTCACTGCAGCTTCGGAGTCACCTAGTGCAG", "binding signal": "12000 fluorescence intensity (a.u.)"},
      {"sequence": "TTTTACATGATTGGATGACAAAGCCTATTTCGTTTTGTTGCGGAGTCACCTAGTGCAG", "binding signal": "53100 fluorescence intensity (a.u.)"},
      {"sequence": "GGATAGAATTGATTGAGCGAGAGAGAGAATTGAACACAAACGGAGTCACCTAGTGCAG", "binding signal": "21200 fluorescence intensity (a.u.)"},
      {"sequence": "CTCTAATGAATGTGCATGTTATGTTTCCAAATCTCACTAGCGGAGTCACCTAGTGCAG", "binding signal": "3850 fluorescence intensity (a.u.)"},
      {"sequence": "GATAACTGGATTCATCTGTCTCCTCAACGTGTGGTCTGTACGGAGTCACCTAGTGCAG", "binding signal": "19900 fluorescence intensity (a.u.)"},
      {"sequence": "TAGAAGTTTGATTGAAATTGAAACGATATGATGGAAAAGTCGGAGTCACCTAGTGCAG", "binding signal": "44500 fluorescence intensity (a.u.)"},
      {"sequence": "GGAAGAATTGATTGATTAAAGATATATATCGAATATCTGCCGGAGTCACCTAGTGCAG", "binding signal": "40400 fluorescence intensity (a.u.)"},
      {"sequence": "TTGATATTCTTTATATGATTATATAGGATTGGTCTCCCTCCGGAGTCACCTAGTGCAG", "binding signal": "3530 fluorescence intensity (a.u.)"},
      {"sequence": "AATACAATTAATTACAGTTAATTAAATGATAGAAAGAGTTCGGAGTCACCTAGTGCAG", "binding signal": "55400 fluorescence intensity (a.u.)"},
      {"sequence": "TCAAAATCAGTTTGAGTAAATTTTATTTTGGTTCAACTTTCGGAGTCACCTAGTGCAG", "binding signal": "6800 fluorescence intensity (a.u.)"},
      {"sequence": "ACTGATAGAATTAGCTCTATGCATAATGCATGGCTGTCTCCGGAGTCACCTAGTGCAG", "binding signal": "34300 fluorescence intensity (a.u.)"},
      {"sequence": "CTGATTAGTGATTTATTTAATTTGAGGAATCATTTTGGCACGGAGTCACCTAGTGCAG", "binding signal": "64900 fluorescence intensity (a.u.)"},
      {"sequence": "TTTGTTGATTTGTTTTGGTTGGATTGATCTGTCGCTTATACGGAGTCACCTAGTGCAG", "binding signal": "25500 fluorescence intensity (a.u.)"},
      {"sequence": "AACTTAATTAAATTTAAAGCAGTTTGATTTTGACTAAAGTCGGAGTCACCTAGTGCAG", "binding signal": "31800 fluorescence intensity (a.u.)"},
      {"sequence": "TTATGGCTAATCATGAACTAATTAGACTCAAAAGATTCGTCGGAGTCACCTAGTGCAG", "binding signal": "23700 fluorescence intensity (a.u.)"},
      {"sequence": "CTTAATTGCGCGCGAATGGAGTAATACTAGTACTAGTATACGGAGTCACCTAGTGCAG", "binding signal": "15100 fluorescence intensity (a.u.)"},
      {"sequence": "ATGATTTACTATTAATCTAGTCTATTGCTGAGATATACATCGGAGTCACCTAGTGCAG", "binding signal": "11000 fluorescence intensity (a.u.)"},
      {"sequence": "GTATGTGATTTTCTTTAATTAGAGTTCTTGCCTAAGGTTGCGGAGTCACCTAGTGCAG", "binding signal": "38300 fluorescence intensity (a.u.)"},
      {"sequence": "TGGAATGATGTTGGGATTGATGGATGGATGTATGTTTTGTCGGAGTCACCTAGTGCAG", "binding signal": "15300 fluorescence intensity (a.u.)"},
      {"sequence": "TGTTAGATTTAATGTAATTGATTTGATATTTTAGATATTGCGGAGTCACCTAGTGCAG", "binding signal": "49700 fluorescence intensity (a.u.)"},
      {"sequence": "TTTGTTGCTTTACTTGGGAGATTGATCGCTAAACGAGTCACGGAGTCACCTAGTGCAG", "binding signal": "3150 fluorescence intensity (a.u.)"},
      {"sequence": "AAGGAGAATTTTCTTGATTGAAATTATACATCATATTCATCGGAGTCACCTAGTGCAG", "binding signal": "29500 fluorescence intensity (a.u.)"},
      {"sequence": "ATACTAATTATACGGTCACACCTATCCGTTGCATGATGCACGGAGTCACCTAGTGCAG", "binding signal": "21100 fluorescence intensity (a.u.)"},
      {"sequence": "TATAATTGATCTTTGTAGTTATTTTGTTGCATACATAAGACGGAGTCACCTAGTGCAG", "binding signal": "29100 fluorescence intensity (a.u.)"},
      {"sequence": "CTTAAATTGATTTATTTTGGAACGGAGAGAGTAATATGCACGGAGTCACCTAGTGCAG", "binding signal": "53500 fluorescence intensity (a.u.)"},
      {"sequence": "TATTTTGTAATCATTTGTTTTATATTTGAATTCCTGTCAGCGGAGTCACCTAGTGCAG", "binding signal": "3710 fluorescence intensity (a.u.)"},
      {"sequence": "ATCTGTCACATTAGACATAAATAAAATATTTGCGAAATGTCGGAGTCACCTAGTGCAG", "binding signal": "3540 fluorescence intensity (a.u.)"},
      {"sequence": "TGGATCCTGATTGGATCCTGATTGGCGTTGCGGCCGTGTCCGGAGTCACCTAGTGCAG", "binding signal": "65000 fluorescence intensity (a.u.)"},
      {"sequence": "TGATGATTTAACTGTGTTGCATGAATTCATTCCTATTTGACGGAGTCACCTAGTGCAG", "binding signal": "29500 fluorescence intensity (a.u.)"},
      {"sequence": "TTCTGATTTGCCCCTATCTTATTGAGATTGCTTGTGTGATCGGAGTCACCTAGTGCAG", "binding signal": "30600 fluorescence intensity (a.u.)"},
      {"sequence": "TTCAAATTTAATGCAAAGATTAAGTTGATGAGAAACGACGCGGAGTCACCTAGTGCAG", "binding signal": "6640 fluorescence intensity (a.u.)"},
      {"sequence": "CTGAGGACACTTAATGATTGATGCTCATAATATATTGTTTCGGAGTCACCTAGTGCAG", "binding signal": "17300 fluorescence intensity (a.u.)"},
      {"sequence": "TCTTGATTGGTTGTTTTGGTTTGTTTCTTATTTATGTTTGCGGAGTCACCTAGTGCAG", "binding signal": "54100 fluorescence intensity (a.u.)"},
      {"sequence": "GATGTTAAGTTTTGGGCATATGATTGAATTGTCTTATATACGGAGTCACCTAGTGCAG", "binding signal": "4180 fluorescence intensity (a.u.)"}
    ]}
  ]
}
